Source: PubChem BioAssay (ICCB-Longwood Screening Facility, Harvard Medical School)
A selection: hits, their analogues and other compounds. The true share with any hit is near 1.4%.
MenB inh = Mtb MenB enzyme inhibition; MenB enzyme assay, absorbance read-out; inhibition, % (test concentration not listed); hit rate 0.43% among 100,000; in the data active = inhibition above about 21%, passing the limit was not always enough
Polio RdRp inh = inhibitors of poliovirus RNA polymerase binding and polymerization | P03300 | poliovirus polymerase elongation, fluorescence polarization; stronger effect = lower value | % elongation, % (compound at 16.7 µg/mL) | hit rate 0.66% among 150,000 | AID 588519; in the data active = % elongation below about 90%
Target sequence (P03300 1749-2209 limits assumed): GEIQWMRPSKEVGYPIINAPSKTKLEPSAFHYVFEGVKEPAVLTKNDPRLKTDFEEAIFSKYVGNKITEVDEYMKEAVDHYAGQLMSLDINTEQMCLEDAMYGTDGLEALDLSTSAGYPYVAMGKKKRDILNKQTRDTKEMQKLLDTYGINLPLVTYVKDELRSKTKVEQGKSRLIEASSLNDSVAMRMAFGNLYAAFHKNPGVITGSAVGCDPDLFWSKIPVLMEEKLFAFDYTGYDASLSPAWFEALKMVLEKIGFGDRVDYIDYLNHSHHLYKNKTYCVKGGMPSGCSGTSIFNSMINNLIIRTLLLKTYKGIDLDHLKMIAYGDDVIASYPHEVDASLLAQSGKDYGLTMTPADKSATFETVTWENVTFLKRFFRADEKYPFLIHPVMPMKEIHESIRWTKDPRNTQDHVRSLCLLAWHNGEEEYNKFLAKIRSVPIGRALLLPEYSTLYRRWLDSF
Mtb MbtI inh = blocks the Mycobacterium tuberculosis siderophore enzyme MbtI. P9WFX0. purified MbtI enzyme, fluorescence intensity read-out. inhibition, % (test concentration not listed). hit rate 0.89% among 100,000. AID 493033; in the data active = inhibition mostly above about 56%, no sharp cut-off; inactive = mostly below about 77%
Numbers without * were called inactive.

CCCSc1nnc(-c2ccc(F)cc2)o1 was read as MenB inh -12.2, Polio RdRp inh 100.0 and Mtb MbtI inh -4.5.
Screening CC(NC(=O)CN1CCN(C/C=C/c2ccccc2)CC1)c1ccccc1 (stereo not drawn) returned MenB inh -4.0, Polio RdRp inh 101.0 and Mtb MbtI inh -15.9.
For Cn1c(SCC(=O)NN)nc2ccccc21 the results were MenB inh -10.8, Polio RdRp inh 108.0 and Mtb MbtI inh 0.8.
`COC(=O)Cn1c(C(=O)OC)cc2c1ccn2C` gave MenB inh 33.5*, Polio RdRp inh 103.0 and Mtb MbtI inh 24.4.
`Cc1csc(C(C#N)C(=O)CSc2nncn2-c2ccccc2)n1` (stereo not drawn) gave MenB inh 5.8, Polio RdRp inh 105.0 and Mtb MbtI inh 3.5.
Cc1ccc(-c2nnc3n2N=C(C(C)(C)C)CS3)cc1 was read as MenB inh -23.7, Polio RdRp inh 105.0 and Mtb MbtI inh -22.4.
`Nc1cccc2c1C(=O)N(C(=O)c1ccc3c(c1)S(=O)(=O)N=C1CCCCCN13)C2=O` gave MenB inh -31.7, Polio RdRp inh 58.0* and Mtb MbtI inh -1.3.
`COC(=O)NN1C(=O)c2ccccc2C1=O` gave MenB inh -10.2, Polio RdRp inh 99.0 and Mtb MbtI inh -9.3.
For CCC(C(=O)N1CCN(c2ccccc2)CC1)n1nc(C)c2sc3ccccc3c2c1=O (stereo not drawn) the results were Polio RdRp inh 90.0*.
`COC(=O)c1cc(-c2ccco2)nc2c1cnn2Cc1ccc2c(c1)OCO2` gave MenB inh 3.0, Polio RdRp inh 71.0* and Mtb MbtI inh -28.5.
Cc1cc(=O)oc2c3c(ccc12)OCN(CCc1ccccc1)C3 was read as MenB inh 3.2, Polio RdRp inh 101.0 and Mtb MbtI inh 116.6.
Screening O=C1NC(=O)C(=Cc2ccc(Sc3ccc(Cl)cc3)o2)C(=O)N1 returned MenB inh -26.4, Polio RdRp inh 104.0 and Mtb MbtI inh 91.6*.
CCN(CC)CCNc1nc2c(c(=O)n(C)c(=O)n2C)n1CCc1ccccc1 was read as MenB inh 22.7*, Polio RdRp inh 103.0 and Mtb MbtI inh 19.1.
Screening Cc1conc1NC(c1cccs1)c1ccc2cccnc2c1O (stereo not drawn) returned MenB inh -73.5, Polio RdRp inh 118.0 and Mtb MbtI inh 96.7*.
`CCC(C)c1ccc(C2=Nn3c(nnc3C(C)C)SC2)cc1` (stereo not drawn) gave MenB inh -17.8, Polio RdRp inh 74.0* and Mtb MbtI inh 51.0.
Screening C=CCn1c(=S)[nH]c2ccccc21 returned MenB inh -17.5, Polio RdRp inh 99.0 and Mtb MbtI inh 20.8.
For CSc1ccc(C(=O)O)s1 the results were Mtb MbtI inh 0.3.
For Cc1sc2ncnc(Nc3ccc4c(c3)OCCCO4)c2c1C the results were MenB inh -36.3, Polio RdRp inh 97.0 and Mtb MbtI inh 7.3.
CCOc1ccc(NC(=O)c2ccc(NC(=O)CSc3nnc(C)n3C3CC3)cc2)cc1 was read as MenB inh -11.9, Polio RdRp inh 104.0 and Mtb MbtI inh 11.2.
`CC(C)(Oc1ccc(Cl)cc1)C(=O)N1CCCCC1` gave MenB inh -8.3 and Polio RdRp inh 104.0.
COc1ccc(NS(=O)(=O)c2ccc3oc(SC/C(O)=C(\C#N)c4nc5ccccc5s4)nc3c2)cc1 was read as MenB inh -24.2, Polio RdRp inh 106.0 and Mtb MbtI inh 42.4.
For CCOc1ccc(C(=O)OCC(=O)N2CCCCC2)cc1OCC the results were MenB inh 8.4, Polio RdRp inh 102.0 and Mtb MbtI inh 4.4.
Screening CN1CCN(C(=S)NC(CC(=O)c2ccccc2)c2ccccc2)CC1 (stereo not drawn) returned MenB inh -17.1 and Polio RdRp inh 102.0.
`O=c1cc(CSc2nnc(-c3ccccc3)n2Cc2ccc3c(c2)OCO3)nc2sccn12` gave MenB inh -7.2, Polio RdRp inh 104.0 and Mtb MbtI inh -2.2.
`Cc1nnc(SCC(=O)N/N=C/c2cccc3cccnc23)n1-c1ccccc1` gave MenB inh -13.8, Polio RdRp inh 101.0 and Mtb MbtI inh -8.9.
For CC1=Nc2nc(N3CCCC3)c(C#N)c3c4c(nc(c23)N1)N(c1ccc(S(N)(=O)=O)cc1)C(=O)C4 the results were MenB inh -1.1, Polio RdRp inh 109.0 and Mtb MbtI inh 51.3.
Screening COc1ccc(NS(=O)(=O)c2ccc3oc(SC)nc3c2)cc1 returned MenB inh -47.7, Polio RdRp inh 82.0* and Mtb MbtI inh 91.8*.
c1csc(N2CCCC2)n1 was read as MenB inh -19.2, Polio RdRp inh 93.0 and Mtb MbtI inh 7.0.
CCN1CCN(c2ncc3c(n2)CCN(Cc2cc(F)cc(F)c2)C3)CC1 was read as Polio RdRp inh 86.0*.
`CC(Sc1nnc(-c2cccc(Br)c2)n1C)C(=O)NC1CC1` (stereo not drawn) gave MenB inh 8.6, Polio RdRp inh 100.0 and Mtb MbtI inh 3.6.
COc1ccccc1C(=O)CN1CCCCC1C (stereo not drawn) was read as MenB inh -20.6, Polio RdRp inh 107.0 and Mtb MbtI inh -2.4.
Nc1nc(N)c2[nH]c(C3CCCCC3)nc2n1 was read as MenB inh -6.2, Polio RdRp inh 79.0* and Mtb MbtI inh 79.2.
